Results from PubChem BioAssay (NCI).
The panel holds about 79,000 compounds, 15% with a hit somewhere; the sample as a whole holds those more often. The source made the active and inactive calls. Cut-off read from the data, not from the text of the source: active = growth inhibition above about 70%; inactive = the rest.

Tests used:
[1] = NCI Yeast Anticancer Drug Screen. Data for the rad50 strain (AID 155);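 note: 0% = growth of vehicle-only cultures of the same strain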; details: S. cerevisiae rad50 strain growth inhibition; at 50.0 µM; active compounds read high
How it was run: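 Readout: growth inhibition relative to vehicle-treated cultures. Compound exposure was carried out in a genetically defined yeast strain deficient in DNA damage repair.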

[2] = NCI Yeast Anticancer Drug Screen. Data for the mec2-1 strain (AID 157); details: S. cerevisiae mec2-1 strain, at 50.0 µM, active compounds read high
How it was run: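 Vehicle-treated cultures served as reference for growth inhibition of compound-exposed mec2-1 yeast.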

[3] = NCI Yeast Anticancer Drug Screen. Data for the sgs1 mgt1 strain (AID 161);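 note: 0% = growth of cultures given vehicle only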; details: S. cerevisiae sgs1 mgt1 strain, at 50.0 µM, active compounds read high
How it was run: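 Genetically altered yeast, compound exposure, growth inhibition relative to vehicle.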

[4] = NCI Yeast Anticancer Drug Screen. Data for the cln2 rad14 strain (AID 165);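 note: 0% = growth equal to vehicle treated cultures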; details: S. cerevisiae cln2 rad14 strain, at 50.0 µM, active compounds read high
How it was run: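 Each compound was tested on cln2 rad14 yeast. Inhibition of growth was calculated against vehicle-exposed controls.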

[5] = NCI Yeast Anticancer Drug Screen. Data for the bub3 strain (AID 167); details: S. cerevisiae bub3 mutant strain, at 50.0 µM, active compounds read high
How it was run: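 Readout: yeast growth inhibition, expressed relative to vehicle-only wells. The test organism is a mutant strain from a panel with lesions in DNA repair or checkpoint genes.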

[6] = NCI Yeast Anticancer Drug Screen. Data for the mlh1 rad18 strain (AID 175); details: S. cerevisiae mlh1 rad18 strain growth inhibition; at 50.0 µM; active compounds read high
How it was run: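 Vehicle-treated cultures served as the reference for growth inhibition in a yeast strain carrying DNA damage repair alterations exposed to each compound.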

Measured: growth inhibition

c1ccc(-n2nc3ccc4nonc4c3n2)cc1
inactive: [1] -17.9% | [2] -20.8% | [3] -10.5% | [4] 7.4% | [5] -0.05% | [6] -1.55%

CC1=C(CCC(C)CO)O[C@H]2C[C@H]3[C@@H]4CC[C@H]5C[C@@H](O)CC[C@]5(C)[C@H]4CC(=O)[C@]3(C)[C@@H]12 (some centres not stated)
active: [3] 84% | [6] 70.8%
inactive: [1] 64.3% | [2] 28.6% | [4] 38.4% | [5] 67.3%

N#CNC(=NCCO)NCCO
inactive: [1] 25.8% | [2] 7.3% | [3] -2.25% | [4] 11.3% | [5] -0.35% | [6] 26.6%

O=c1[nH]c(=O)n(COCCO)cc1-c1ccccc1
inactive: [1] -8.75% | [2] -5.65% | [3] 1.9% | [4] 5.75% | [5] -1.25% | [6] -2.9%

COC(=O)C1C(=O)C=C(C)C(C(=O)OC)C1c1ccccc1 (configuration not stated)
inactive: [1] 7.7% | [2] -4.2% | [3] 6.15% | [4] -5.85% | [5] 12.5% | [6] 0.25%

CC(C)(C)CNC(=S)Nc1ccccc1
inactive: [1] 3.45% | [2] 2.6% | [3] 3.4% | [4] 3.55% | [5] -2.05% | [6] 10%

COc1ccc(/C=N/NC(=O)CCCCCCCCC(=O)N/N=C/c2ccc(OC)c(OC)c2)cc1OC
inactive: [1] -26.4% | [2] -13.4% | [3] -23.4% | [4] -50.2% | [5] -0.75% | [6] -12.5%

CC(C)(Cl)C1CCC(CC(Cl)(Cl)Cl)CC1 (configuration not stated)
inactive: [1] 5.3% | [2] -16.4% | [3] 0.6% | [4] -26.9% | [5] 11.9% | [6] 9.75%

Nc1ncc2c(n1)CSCC2=O
inactive: [1] -9.4% | [2] 27.7% | [3] 14.1% | [4] -2.7% | [5] 16.9% | [6] 12%

CCC(C#N)NC(=O)NC(C#N)CC (configuration not stated)
inactive: [1] 0.75% | [2] 14.6% | [3] -9.7% | [4] -1.6% | [5] -16.9% | [6] -42.1%

C(=N\c1nc2ccccc2s1)/c1cccs1
inactive: [1] -15.7% | [2] -34% | [3] -14.8% | [4] -5.95% | [5] 3.45% | [6] -19.4%

CCCOC(=O)C(OC(=O)c1ccccc1)C(OC(=O)c1ccccc1)C(=O)OCCC (configuration not stated)
inactive: [1] -0.65% | [2] 0.1% | [3] -8% | [4] -10.9% | [5] 5.05% | [6] -3.7%

CC1COS(=O)(=O)CS(=O)(=O)O1 (configuration not stated)
inactive: [1] -61.2% | [2] -17.4% | [3] -15.8% | [4] -57.8% | [5] 6.7% | [6] -16.1%

CCOC1(C)OC2OC(COC(c3ccccc3)(c3ccccc3)c3ccccc3)C(OC(=O)c3ccccc3)C(OC(=O)c3ccccc3)C2O1 (configuration not stated)
inactive: [1] -3.5% | [2] 14% | [3] 4.05% | [4] -9.4% | [5] -5.9% | [6] 29.6%

O=C1NCC/C1=C\c1ccccc1
inactive: [1] -7.2% | [2] -10.7% | [3] -4.6% | [4] -8.05% | [5] -6.65% | [6] -15.4%

CC(=O)C1C(=O)C(=O)N(c2ccccc2C(C)C)C1=O (configuration not stated)
inactive: [1] 19% | [2] 6.55% | [3] 11.9% | [4] 21.4% | [5] 11.9% | [6] 29.5%

CCOP(=O)(OCC)C1OCC(O)C(C2OC(P(=O)(OCC)OCC)OCC2O)O1 (configuration not stated)
inactive: [1] 7.95% | [2] 4.4% | [3] 2.45% | [4] 0.85% | [5] -1.55% | [6] 7.25%

O=[N+]([O-])c1ccc(C=NC23CC4CC(CC(C4)C2)C3)cc1
inactive: [1] -8.05% | [2] -11.1% | [3] -0.35% | [4] 14.2% | [5] 5.55% | [6] -3.9%

CC1=NN2C(=O)CSC2=NC(C)(C)C1
inactive: [1] -5.35% | [2] -12.8% | [3] 7.45% | [4] 25.9% | [5] -5.75% | [6] -9.95%

CC1CCCCN1Cc1ccccc1COC(=O)c1ccc([N+](=O)[O-])cc1 (configuration not stated)
inactive: [1] 10.6% | [2] -5.05% | [3] 4.8% | [4] -29.1% | [5] 4.05% | [6] 18.6%

C[Si](C)(C)CSC#N
inactive: [1] -16.6% | [2] 6.45% | [3] 12.5% | [4] 4.65% | [5] 2.75% | [6] 11.5%

CCCCCCCCCCCCCCCCCC(=O)CC(=O)OCC
inactive: [1] -1.25% | [2] 1.15% | [3] 3.5% | [4] 17.9% | [5] -10% | [6] 4.25%

OCCCCCCCCCCCO
inactive: [1] 16.9% | [2] 2.3% | [3] 4.35% | [4] -15.5% | [5] 12.6% | [6] -19.9%

N#C/C(=C/n1c(=S)[nH]c2ccc([N+](=O)[O-])cc21)C(N)=O
inactive: [1] -53.3% | [2] -41% | [3] -50.4% | [4] 2.15% | [5] -24% | [6] -70.9%

O=c1[nH]c(CCCc2ccccc2)c(Br)c(=O)[nH]1
inactive: [1] -1.5% | [2] -7.65% | [3] 3.35% | [4] -4.35% | [5] 15.1% | [6] 24.4%

Cn1c(-c2ccc3c(c2)OCO3)cc(=O)c2ccccc21
inactive: [1] -11.2% | [2] -17.6% | [3] -4.9% | [4] -4.55% | [5] 4.85% | [6] 0.6%

CC(=O)Oc1ccc(OC(C)=O)c2cc3c(cc12)C(=O)C(C)=C(C)C3=O
inactive: [1] 0.4% | [2] 2.35% | [3] 1.1% | [4] -7.05% | [5] 3.35% | [6] 4.85%

COc1cc(/C=N/NC(N)=S)cc(OC)c1
inactive: [1] -4.1% | [2] -11.2% | [3] -15.1% | [4] -35.9% | [5] -17.6% | [6] -11.8%

COc1cc2[nH]c3c(c2cc1OC)CCN[C@@]31CC[C@@]2(CC3c4c(cc(OC)c(O)c42)CCN3C)C[C@@H]1OC (some centres not stated)
inactive: [1] -14.8% | [2] -23.9% | [3] -37.5% | [4] 1% | [5] -35% | [6] -9.7%

O=c1[nH]c2cc([N+](=O)[O-])ccc2nc1/C(=N/Nc1ccccc1)C(O)c1ccco1 (configuration not stated)
inactive: [1] 7.9% | [2] -17.4% | [3] 9.2% | [4] 16.2% | [5] 6.65% | [6] 25.3%

Cc1cccc(C(=O)OC2CCCCC2)c1
inactive: [1] 1.85% | [2] 1.2% | [3] -3.1% | [4] -30.4% | [5] 23.9% | [6] 0.5%

COc1cccc2cc(-c3c[nH]c4ccccc34)c(=O)oc12
inactive: [1] 1% | [2] 11.2% | [3] 11.2% | [4] 7% | [5] 1.65% | [6] 0.75%

C/C=C\C(=O)OC1CCC(C2CCCCC2)CC1 (configuration not stated)
inactive: [1] 25.3% | [2] 9.3% | [3] 14.8% | [4] 1.25% | [5] 56.6% | [6] -2.15%

CSc1cc2c(cc1NC(C)=O)Cc1ccccc1-2
inactive: [1] 13.4% | [2] -3.75% | [3] 0.6% | [4] 10.5% | [5] 9.15% | [6] -13.4%

c1ccc(C2Nc3ccccc3NC2c2ccccc2)cc1 (configuration not stated)
inactive: [1] 29.5% | [2] 5.75% | [3] 24.4% | [4] 20.9% | [5] 60.6% | [6] 56.8%

C#CC(C)(O)CC(C)C (configuration not stated)
inactive: [1] 1.9% | [2] -1.2% | [3] -8.6% | [4] -73.7% | [5] 6.65% | [6] -71.7%

Cc1ccnc(=S)[nH]1
inactive: [1] 16.9% | [2] 5.45% | [3] 33.1% | [4] 13.3% | [5] 23.6% | [6] 18.3%

CCCC[P+](CCCC)(CCCC)C(C(=O)OC)C(C(=O)OC)=C1SC(C(=O)OC)=C(C(=O)OC)S1 (configuration not stated)
inactive: [1] -0.75% | [2] 0.7% | [3] 6.75% | [4] 6.6% | [5] 19.4% | [6] -45.5%

O=C(O)c1ccccc1C(=O)CC(O)(C(F)(F)F)C(F)(F)F
inactive: [1] -20.6% | [2] 9.9% | [3] -1.5% | [4] -31.3% | [5] -10.9% | [6] -20.9%

CCc1nc2c([nH]1)c(=O)n(C)c(=O)n2C
inactive: [1] 35% | [2] -4.6% | [3] 11.6% | [4] 16.5% | [5] -20.6% | [6] 20.4%

O=C1O/C(=C(/Cl)c2cccc3ccccc23)c2ccccc21
inactive: [1] -40.2% | [2] -67.8% | [3] -38.4% | [4] 9.55% | [5] -16.9% | [6] -38%

CC1C(c2ccccc2)=C(c2ccccc2)C(c2ccccc2)=C(c2ccccc2)C1c1ccccc1 (configuration not stated)
inactive: [1] 27.6% | [2] -19.8% | [3] 2.6% | [4] -5.55% | [5] -1.2% | [6] -10.7%
